These results are taken from PubChem BioAssay AID504408 (Broad Institute, 2011).

The structures appear in SMILES notation. About 5,200 (1.7%) of roughly 300,000 compounds were called active. The full list was thinned out, with actives kept by preference. Values without a mark were called inactive.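 How the source made its calls: active means mean replicate activation of at least 50% with a set share of replicates each reaching 50%; inconclusive means only one of those two conditions met; inactive means mean below 50% and too few replicates reaching it.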

This experiment in a line: HSF-1 activators, primary screen, NIH3T3-HGL cells, MG132 stress, luminescence, single point (AID 504408).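 Further: 0% = median of the neutral control wells and 100% = twice that signal.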 Conditions: NIH3T3-HGL HSF-1 luciferase reporter, MG132, 8 h; at 9 µM; stronger effect = higher value; 100% = twice DMSO control signal. Background: In a reporter assay the amount or activity of a reporter protein is the signal.
With `CC(=O)c1ccc(S(=O)(=O)NC2CC(=O)N(c3ccc4c(c3)OCCO4)C2)cc1` (stereo not drawn), the activation is 8.08%.
With `C=CCN1C(=O)C(Cc2cccc(Cl)c2)S/C1=N/N=C/c1ccco1` (stereo not drawn), the activation is 23.1%.
Next, `CCCCCC(=O)N1CCN(S(=O)(=O)c2ccc3c(c2)OCCCO3)CC1`: -14%.
With `CCCCn1c(N)c(N(CC(C)C)C(=O)CN(C)S(=O)(=O)c2ccc(F)cc2)c(=O)[nH]c1=O`, the activation was -2.61%.
For `Cc1cccc(C(=O)OC(C)C(=O)NC2CCCc3ccccc32)c1O` (stereo not drawn) the value was -1.67%; for `O=C(Nc1ccc(Br)cn1)c1ccc([N+](=O)[O-])o1`, 131% (active).
As to `CS(=O)(=O)c1ccc(Cl)c(NC(=O)Nc2ccccc2)c1`, the activation was -2.82%.
Next, `O=C(Nc1ncccc1O)c1ccc(C(=O)c2ccccc2)cc1`: -2.58%; `CCCCn1c(N)c(N(CCC(C)C)C(=O)CC2OC(=O)c3ccccc32)c(=O)[nH]c1=O` (stereo not drawn): -3.07%.
Next, `Cc1onc(NC(=O)c2ccc([N+](=O)[O-])o2)c1Br`: 52.4% (active); `Cc1ccc(OCC(=O)Nc2nnc(-c3ccco3)s2)cc1`: 2.22%; `Cc1cccc(NC(=O)CSc2nc3[nH]ncc3c(=O)[nH]2)c1`: 7.39%.
Turning to `Cc1ccc2nc(NC(=O)C3CSC4(C)CCC(=O)N34)sc2c1` (stereo not drawn), the activation was 10.5%.
Next, `Nc1ccc(C(=O)N2CCN(S(=O)(=O)c3ccc(Cl)cc3)CC2)cc1[N+](=O)[O-]`: 17.9%.
For `O=C(CCCN=C1NS(=O)(=O)c2ccccc21)OCC(=O)c1ccc(F)c(F)c1` the value was -1.2%.
Next, `Cc1ccc(-n2c(C)cc(/C=N/Nc3ccc([N+](=O)[O-])cn3)c2C)c(C)c1`: 57.8% (active); `Cc1ccc(-c2nn(-c3ccc(F)cc3)cc2C(=O)NCC(c2cccs2)N2CCOCC2)cc1` (stereo not drawn): -1.83%; `CCOC(=O)N1CCN(Cc2nnc(-c3ccccc3Cl)o2)CC1`: -16.1%.
Turning to `O=C(CSc1nc2[nH]ncc2c(=O)[nH]1)Nc1ccc(F)cc1`, the activation is -14.4%.
For `O=C1CC2(CCN(C(=O)COc3ccc(F)cc3)CC2)Oc2ccccc21` the value was 12%; for `COc1ccc(-c2csc(Nc3ccccn3)n2)cc1`, 57.4% (active).
As for `CSCCC(NC(=O)c1ccco1)C(=O)Nc1cc(C)ccn1` (stereo not drawn), the activation is 4.08%.
On to `O=C(c1ccc[nH]c1=S)N1CCN(S(=O)(=O)c2ccc(Br)cc2Cl)CC1`, for which the activation is 58% (active).
Next, `O=c1[nH]c(/C=C/c2cccc(Br)c2)nc2ccccc12`: 58.9% (active); `COC(=O)c1ccc(COc2ccc(C#N)cc2)o1`: 10.5%; `CCn1c2ccccc2c2cc(NC(=O)C/C(C)=N/NC(=O)c3ccccc3N)ccc21`: 87.9% (active).
`CCc1nnc(SCc2cccc(F)c2)nc1CC`: the activation is -33.8%.
With `COC(=O)[C@]1(C)N[C@H](c2ccc(-c3ccc(Cl)c(Cl)c3)cc2)[C@@H]2C(=O)N(C)C(=O)[C@@H]21`, the activation is 23%.
Turning to `CCOC(=O)C1=C(c2ccccc2)NC(=S)NC1c1ccc(Cl)cc1` (stereo not drawn), the activation is 63.5% (active).
Next, `COc1ccc(NC(=O)CN(C)C(=O)CC2CCCCC2)cc1`: 0.174%; `COc1ccc(C(=O)n2nc(-c3ccc(Cl)cc3)nc2N)cc1OC`: 71.9% (active); `O=C(Nc1cccc2ncccc12)C(Cl)(Cl)Cl`: -66%.
On to `N#CCN(C(=O)COC(=O)C1CC2CCCC(C1)C2=O)c1ccccc1` (stereo not drawn), for which the activation was -11.4%.
For the compound `Cc1ccc(C)c(OCCC(=O)OCC(=O)NC(=O)NCc2ccccc2)c1`, the activation is -2.69%.
For `Cc1ccc(Cl)c(OCC(=O)N(C)CC(=O)Nc2ccc(N3CCOCC3)cc2)c1` the value was 1.72%; for `CCCCOC(=O)CCCc1ccc([N+](=O)[O-])cc1[N+](=O)[O-]`, 65% (active).
For `Cc1noc(C)c1COc1ccccc1C(=O)N(C)CC(=O)Nc1cccc(F)c1` the value was -1.32%; for `CCC(=O)N1CCc2cc(Br)c(S(=O)(=O)NCCN3CCCCC3CC)cc21` (stereo not drawn), -1.08%.
For `CSCCC(NC(=O)COc1ccccc1)C(=O)OCCOc1ccc(F)cc1` (stereo not drawn) the value was -8.89%.
For `O=C(NCCN1CCOCC1)c1ccc2c(c1)N(Cc1ccc(Cl)cc1)CCS2`, the activation was 16.5%.
Regarding `CCN(Cc1ccccc1)S(=O)(=O)c1cc2c3c(c1)CCN3C(=O)CC2`, the activation was 23.7%.
For the compound `CCOC(=O)c1c(-c2ccc(C)cc2)csc1/N=C(\C)C1=C(O)c2ccccc2C1=O`, the activation was 9.57%.
For `Cc1ccc(C(=O)C(C)OC(=O)Cc2n[nH]c(=O)c3ccccc23)cc1C` (stereo not drawn) the value was -0.0365%; for `OCc1ccc(-c2ccccc2)c(-c2ccccc2)c1`, -0.0415%; for `O=C(CSc1nc2nccnc2c(=O)n1Cc1cccs1)Nc1ccccc1F`, 77.1% (active).
Next, `S=C(Nc1cccc(Cl)c1)Nc1ccc2c(c1)OCCO2`: 5.58%.
Turning to `Cc1cccc(NC(=O)c2ccc([N+](=O)[O-])o2)c1`, the activation was 56.4% (active).
Next, `COc1ccc(CC(=O)N/N=C/c2cc([N+](=O)[O-])cc(Br)c2O)cc1`: -6.91%.
On to `CSc1ccc(/C=C2\NC(=O)NC2=O)cc1`, for which the activation is 20.8%.
With `O=C(O)C1C2C=CC(C2)C1C(=O)NCc1ccccc1` (stereo not drawn), the activation was -13%.
In the case of `O=C(CSc1nc2ccc([N+](=O)[O-])cc2[nH]1)c1ccc(Cl)cc1`, the activation is 9.88%.
Next, `CCN(C(=O)COC(=O)c1sccc1C)c1c(N)n(Cc2ccccc2)c(=O)[nH]c1=O`: -3.51%; `CN(C)CCCN(C(=O)c1ccc(S(=O)(=O)N2CCCCCC2)cc1)c1nc2cc3c(cc2s1)OCCO3`: -46.2%.
Next, `O=C(Nc1ncccc1O)c1ccc(S(=O)(=O)N2CCCCCC2)cc1`: 3.69%; `Cc1c(CNCCc2ccccc2)c(C(=O)O)c(C)n1-c1ccccc1`: 60.5% (active).
As for `COCCN(C(=O)COC(=O)Cc1cccc(OC)c1)c1c(N)n(Cc2ccccc2)c(=O)[nH]c1=O`, the activation is 2.54%.
For `COc1ccccc1C(=O)Nc1cccc(C(=O)N2CCOCC2)c1` the value was 8.16%.
Regarding `O=C(COc1cccc2c1CCNC2=O)NC1CCCCC1`, the activation is -2.8%.
Next, `CCCCn1c(N)c(N(CC(C)C)C(=O)CSc2ccc([N+](=O)[O-])cc2)c(=O)[nH]c1=O`: -6.98%.
For `CN1CCN(S(=O)(=O)c2ccc(Nc3ccc(F)cc3)nc2)CC1` the value was -7%; for `COc1ccc(C2NC(=O)c3ccccc3N2)cc1` (stereo not drawn), 73.7% (active).
Consider `CS(=O)(=O)c1ccc(Cl)c(NC(=O)COC(=O)c2ncc(Cl)c(Cl)c2Cl)c1`, for which the activation is 2.63%.
For `O=C(Nc1ccc(F)c([N+](=O)[O-])c1)C1CCCO1` (stereo not drawn) the value was 9.04%; for `Cc1ccc(NC(=O)CN2C(=O)NC(C)(c3ccc(Cl)cc3)C2=O)c(Br)c1` (stereo not drawn), 78.5% (active).
For the compound `O=C1c2cccc3cc(Br)cc(c23)C(=O)N1Nc1ccccc1`, the activation was -9.54%.
On to `O=c1oc(/C=C/c2ccccc2)nc2ccccc12`, for which the activation is -13.5%.
For `CCOC(=O)c1cc(C(C)C)sc1NC(=O)COC(=O)c1nccnc1N` the value was -14.3%; for `NC(=O)c1ccccc1N=Cc1ccc2ccccc2c1`, 75.3% (active).
For `CCOc1ccc(NC(=O)CN(C)C(=O)COc2cccc(CC)c2)cc1OCC` the value was -14.1%; for `COc1cccc(NC(=S)NC(=O)c2c(Cl)c(C)nn2C)c1`, 60.9% (active); for `C/[N+]([O-])=C\c1ccc([N+](=O)[O-])o1`, -2.43%.
For `O=C(Nc1cc2c3c(c1)CC(=O)N3CCC2)c1ccccc1F` the value was -11.8%; for `O=C(NCc1ccncc1)c1ccc(NS(=O)(=O)c2cccc([N+](=O)[O-])c2)cc1`, 5.25%; for `CCC(c1nnnn1Cc1ccccc1)N(Cc1cc2cc(OC)ccc2[nH]c1=O)CC1CCCO1` (stereo not drawn), 17.4%.
As to `COc1ccc(/C=C/C(=O)NC(=S)NN2CCCCC2c2cccnc2)cc1` (stereo not drawn), the activation was 13.9%.
For `COC(=O)CN1C(=S)N(c2ccccc2)C(=O)C1CC(=O)Nc1ccc(Cl)cc1` (stereo not drawn) the value was 4.42%; for `O=C(CSc1n[nH]c(-c2cccs2)n1)N1CCCCC1`, -14%.
In the case of `O=C(COC(=O)Cn1[nH]c(=O)c2ccccc2c1=O)Nc1c(Cl)cccc1C(F)(F)F`, the activation was -2.68%.
For `O=C(NCCS(=O)(=O)NCc1ccc(F)cc1)c1ccccc1` the value was 2.75%.
For `CN(C1CCS(=O)(=O)C1)S(=O)(=O)c1ccc2ccccc2c1` (stereo not drawn) the value was -4.34%; for `CCC(=O)Nc1ccc(C(=O)Nc2cc(C)on2)cc1`, 11.5%.
For `COc1ccc(-c2csc3nc(-c4ccccc4F)oc(=O)c23)cc1OC` the value was 164% (active).
Regarding `N#CC1(NC(=O)COC(=O)CSc2ccc(F)cc2)CCCCC1`, the activation is 0.517%.
Turning to `CCc1ccc(C(=O)NNC(=O)C2CCN(c3ncnc4sc(C)c(C)c34)CC2)cc1`, the activation is -1.58%.
Next, `O=[N+]([O-])c1ccccc1/C=C/CN1CCCC(CO)C1` (stereo not drawn): -4.33%; `CCCCCCCNC(=O)C1(CC2CC(c3cccc(Br)c3)=NO2)CCN(C(=O)c2cc(OCC)c(OCC)c(OCC)c2)CC1` (stereo not drawn): 4.29%; `COc1ccc(OCCCC(=O)OC(C)C(=O)Nc2ccccc2[N+](=O)[O-])cc1` (stereo not drawn): 10.9%.
Next, `CCOc1ccc(NS(=O)(=O)c2ccc(C(=O)NC3CCN(Cc4ccccc4)CC3)cc2)cc1`: -18.5%.
For `N#Cc1ccc(C2N=C(c3ccccc3)NO2)cc1` (stereo not drawn) the value was 56.2% (active).
As to `O=C(/C=C\NCC(=O)c1ccccc1)c1ccccc1`, the activation is 16.4%.
`CC(=O)c1ccc(NC(=O)c2ccc3c(Cl)c4c(nc3c2)CCCC4)cc1`: the activation was 105% (active).
For `Cc1cc(=O)[nH]c(SCC(=O)N2c3ccccc3CC2C)n1` (stereo not drawn) the value was -7.41%; for `O=C(Nc1ccncc1)c1c(F)cccc1F`, -55.9%.
